Experimental data: PubChem BioAssay (NCATS)
Where “and” joins values, the source holds several entries; their conditions need not be identical. Equal values may be shown once. Records with an inconclusive call do not appear. Calls of active or inactive are those of the source. The call rests on the fitted dose curve; in most records, active means well fitted cell-killing curve with a large enough effect; inconclusive means small, poorly fitted or top-dose-only effect; inactive means flat fitted curve, though single readings scatter.

assay: Cellular viability qHTS for adrenocortical cancer (ACC) cell line SW-13 (AID 1963989); conditions: SW-13 ACC cells viability, CellTiter-Glo, 48 h; activity (max response): stronger effect = lower value; further: nearly all actives have a fitted effect of over 65% in size;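 on activity (max response): cells grown in serum-free medium with ITS supplement; on the % scale 0 is the no-effect control and ±100 the full control effect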
Method in brief: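 Compound titrations (up to 46 uM final, in DMSO) were applied to SW-13 cells for 48 h at 37C/5% CO2. Reading used CellTiter-Glo after 20 min at room temperature; fitted curves yielded IC50 and efficacy.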
Potency means the concentration at half of the fitted maximal effect.

Structure (SMILES)	activity (max response)	Potency
CNCC(=O)c1ccc(O)c(O)c1	2.58% (inactive)	
Cn1c(/C=C/CO)c(CO)c2c1C(=O)C=C(N1CC1)C2=O	-6.24% (inactive)	
COc1ccc2c3c1O[C@H]1[C@H](O)CC[C@H]4[C@@H](C2)N(C)CC[C@@]341	-5.89% (inactive)	
C[C@]12CCC(=O)C(O)=C1CC[C@@H]1[C@@H]2CC[C@]2(C)C(=O)CC[C@@H]12	4.45% (inactive) and 4.46% (inactive)	
C=C[C@H]1CN2CCC1C[C@@H]2[C@@H](O)c1ccnc2ccccc12 (stereo partly drawn)	-20.5% (inactive)	
CC[C@]1(O)CC[C@H]2[C@@H]3CCC4=CCCC[C@@H]4[C@H]3CC[C@@]21C		3.66 µM (active)
COc1cc(CC#N)cc(OC)c1OC	12% (inactive)	
C#C[C@]1(O)CC[C@H]2[C@@H]3CCC4=CC(=O)CC[C@]4(C)[C@H]3CC[C@@]21C	3.93% (inactive)	
Clc1ccc(CSC(Cn2ccnc2)c2ccc(Cl)cc2Cl)cc1 (stereo not drawn)		8.2 µM (active)
Nc1ccc([As](=O)(O)O)cc1	13.3% (inactive)	
COc1ccc(C(c2ccc(OC)cc2)C(Cl)(Cl)Cl)cc1		28.2 µM (active)
O=C(CCCN1CCC(n2c(=O)[nH]c3ccccc32)CC1)c1ccc(F)cc1	-18.7% (inactive)	
C[C@]12CC[C@H]3[C@@H](CCC4=CC(=O)CC[C@@H]43)[C@@H]1CC[C@@H]2OC(=O)CCc1ccco1	-19.1% (inactive)	
O=C1NCN(c2ccccc2)C12CCN(CC1COc3ccccc3O1)CC2 (stereo not drawn)	-9.54% (inactive)	
CN1C[C@@H](NS(=O)(=O)N(C)C)C[C@@H]2c3cccc4c3c(cn4C)C[C@H]21	-2.7% (inactive)	
Nc1ccc(N)cc1	5.64% (inactive)	
CCC1(CCC(C)C)C(=O)NC(=O)NC1=O	0.531% (inactive)	
O=c1[nH]c2cc(Cl)ccc2n1C1CCNCC1	8.8% (inactive)	
CCOC(C(=O)OCCN(C)C)(c1ccccc1)c1ccccc1	-0.322% (inactive)	
CN1C(=S)CN=C(c2ccccc2)c2cc(Cl)ccc21	-3.17% (inactive)	
CN(C)CCc1c[nH]c2ccc(O)cc12	2.14% (inactive)	
Cn1c(CCCCCCC(=O)NO)nc2cc(N(CCCl)CCCl)ccc21		15.8 µM (active)
CN[C@@H]1C[C@H]2O[C@@](C)([C@@H]1OC)n1c3ccccc3c3c4c(c5c6ccccc6n2c5c31)C(=O)NC4		0.1 µM (active)

assay: Cellular viability qHTS for adrenocortical cancer (ACC) cell line NCI-H295R (AID 1963990); conditions: CellTiter-Glo ATP luminescence, 48 h; series mostly up to 46.1 µM; further: nearly all actives have a fitted effect of over 60% in size
Method in brief: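 Readout: CellTiter-Glo luminescence, 20 min RT. Exposure: 48 h, 37C/5% CO2. Cells: NCI-H295R, ITS-DMEM serum-free. Range: up to 46 uM. Analysis: 4PL fit, IC50 plus efficacy.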

Structure (SMILES)	Potency
CNCC(=O)c1ccc(O)c(O)c1	inactive
O=c1[nH]c2ccccc2n1C1CCN(CCCC(c2ccc(F)cc2)c2ccc(F)cc2)CC1	23.1 µM (active)
Cn1c(/C=C/CO)c(CO)c2c1C(=O)C=C(N1CC1)C2=O	inactive
C[C@@H]1CC2=CC(=O)CC[C@@H]2[C@H]2CC[C@@]3(C)[C@@H](CC[C@]3(C)O)[C@@H]21	inactive
COc1ccc2c3c1O[C@H]1[C@H](O)CC[C@H]4[C@@H](C2)N(C)CC[C@@]341	inactive
C[C@]12CCC(=O)C(O)=C1CC[C@@H]1[C@@H]2CC[C@]2(C)C(=O)CC[C@@H]12	inactive
C=C[C@H]1CN2CCC1C[C@@H]2[C@@H](O)c1ccnc2ccccc12 (stereo partly drawn)	inactive
O=C1C(I)=CC(=C(c2cc(I)c(O)c(I)c2)c2ccccc2C(=O)O)C=C1I	20.6 µM (active)
CC[C@]1(O)CC[C@H]2[C@@H]3CCC4=CCCC[C@@H]4[C@H]3CC[C@@]21C	2.91 µM (active)
COc1cc(CC#N)cc(OC)c1OC	inactive
C#C[C@]1(O)CC[C@H]2[C@@H]3CCC4=CC(=O)CC[C@]4(C)[C@H]3CC[C@@]21C	inactive
Clc1ccc(CSC(Cn2ccnc2)c2ccc(Cl)cc2Cl)cc1 (stereo not drawn)	4.11 µM (active)
Nc1ccc([As](=O)(O)O)cc1	inactive
CC(C)(C)CC(C)(C)c1ccc(O)cc1	8.91 µM (active) and 13 µM (active)
O=C1OC(CCN2CCCCC2)OC1(c1ccccc1)c1ccccc1 (stereo not drawn)	25.9 µM (active)
COc1ccc(C(c2ccc(OC)cc2)C(Cl)(Cl)Cl)cc1	28.2 µM (active)
O=C(CCCN1CCC(n2c(=O)[nH]c3ccccc32)CC1)c1ccc(F)cc1	inactive
C[C@]12CC[C@H]3[C@@H](CCC4=CC(=O)CC[C@@H]43)[C@@H]1CC[C@@H]2OC(=O)CCc1ccco1	18.4 µM (active)
C=CC[C@]1(O)CC[C@H]2[C@@H]3CCC4=CC(=O)CCC4=C3C=C[C@@]21C	inactive
c1cc2ccc3cccc4ccc(c1)c2c34	inactive

Structure (SMILES)	Potency
O=C1NCN(c2ccccc2)C12CCN(CC1COc3ccccc3O1)CC2 (stereo not drawn)	inactive
c1ccc(CN2CCNCC2)cc1	inactive
Nc1c(Cl)c(Cl)c(Cl)c(Cl)c1Cl	inactive
CN1C[C@@H](NS(=O)(=O)N(C)C)C[C@@H]2c3cccc4c3c(cn4C)C[C@H]21	inactive
Nc1ccc(N)cc1	inactive
CCC1(CCC(C)C)C(=O)NC(=O)NC1=O	inactive
O=c1[nH]c2cc(Cl)ccc2n1C1CCNCC1	inactive
CCOC(C(=O)OCCN(C)C)(c1ccccc1)c1ccccc1	inactive
CC(=O)O[C@@]12CO[C@@H]1C[C@H](O)[C@@]1(C)C(=O)[C@H](O)C3=C(C)[C@@H](O)C[C@@](O)([C@@H](OC(=O)c4ccccc4)[C@H]21)C3(C)C	inactive
CN1C(=S)CN=C(c2ccccc2)c2cc(Cl)ccc21	inactive
CN(C)CCc1c[nH]c2ccc(O)cc12	inactive
CCOC(=O)C(c1c(O)c2ccccc2oc1=O)c1c(O)c2ccccc2oc1=O	inactive
CCCCC/C=C\C/C=C\C/C=C\C/C=C\CCCC(=O)NCC(=O)O	inactive
O=c1oc2ccccc2c(O)c1C(CC(O)c1ccc(-c2ccc(Br)cc2)cc1)c1ccccc1 (stereo not drawn)	18.4 µM (active)
Cn1c(CCCCCCC(=O)NO)nc2cc(N(CCCl)CCCl)ccc21	8.91 µM (active)
CNC(C)Cc1ccc2c(c1)OCO2 (stereo not drawn)	inactive
CN(C)CCc1c[nH]c2ccccc12	inactive
CN[C@@H]1C[C@H]2O[C@@](C)([C@@H]1OC)n1c3ccccc3c3c4c(c5c6ccccc6n2c5c31)C(=O)NC4	0.282 µM (active)
CC#C[C@]1(O)CC[C@H]2[C@@H]3C[C@H](C)C4=CC(=O)CC[C@]4(C)[C@H]3CC[C@@]21C	8.2 µM (active)
CC(C)(NC(=O)O[C@@H]1CN2CCC1CC2)c1csc(-c2ccc(F)cc2)n1	inactive
